Experiment [1] is described as follows: HUVEC growth inhibition – cell-based, human, primary screen (AID 575).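 Note: 100% = median of untreated cell wells with 0.1% DMSO on each plate.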 The conditions noted are these: HUVEC proliferation, CellTiter-Glo luminescence, 72 h; at 10 µM; stronger effect = lower value. A general note: ATP-based viability assays read luminescence as a measure of living cells.
Experiment [2] in a line: H69AR cell proliferation blockers – human, duplicate replicates, primary screen (AID 580;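 active = viability at or under a set limit in both replicates, limit being median viability minus 3 SD, cut at about 48% in these data, passing the limit was not always enough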;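 note: 100% = mean luminescence of untreated wells and 0% = no signal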). The conditions noted are these: H69AR lung tumor cells viability, ATP luminescence, 72 h; at 10 µM; stronger effect = lower value.
Experiment [3] is described as follows: MRP1 drug-resistance reversers in H69AR cells – cell-based, doxorubicin co-treatment, pilot screen (AID 601;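 active = viability loss from added drug above about 55%, and viability with drug at most 40%, in both replicates, limit read from the data, passing the limit was not always enough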). Conditions: CellTiter-Glo, 72 h, at 10 µM; for differential viability (reversal): stronger effect = higher value.
Experiment [4] is described as follows: yeast transport mutant growth inhibition pilot in 384-well plates, post-Golgi transport modulator project (AID 636; in the data active = inhibition above about 31%). The conditions noted are these: absorbance 615 nm, about 18 h, stronger effect = higher value.
The nature of experiment [5]: growth suppression of yeast trafficking mutant, preliminary HTS, modulators of trafficking downstream of Golgi apparatus project, 1536-format plate, OD 615 nm (AID 637; in the data active = inhibition above about 30%). Conditions: yeast transport mutant growth, absorbance 615 nm, 18 h; stronger effect = higher value.
Experiment [6] in a line: S. cerevisiae growth inhibition in permissive medium (OD615), pilot counter-assay for S. cerevisiae lifespan shortening project, permissive growth control (AID 705;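 active = growth inhibition above 25% in both replicates, a cutoff set 3 SD above the mean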). The conditions noted are these: OD615, 24 h, at 10 µM, stronger effect = higher value.
Experiment [7] is described as follows: S. cerevisiae growth inhibition in restrictive medium, OD615, pilot screen, restrictive growth control, yeast lifespan reduction project (AID 706;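 active = growth inhibition above a set limit, 3 SD over mean compound inhibition, in both replicates, cut at about 43% in these data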;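 note: modified DeaD lifespan yeast strain shifted to restrictive glucose medium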). The conditions noted are these: OD615, 48 h, at 10 µM, stronger effect = higher value.
Experiment [8] can be described thus: doxorubicin toxicity protection in MRP-1 cells – H69AR cells, CellTiter-Glo, duplicate, MRP-1 activator project, pilot screen (AID 807;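 active = viability increase at or above a cutoff of the median across tested compounds plus 3 SD, cut at about 8.5% in these data, passing the limit was not always enough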;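 note: compound pretreatment 18-22 h then 72 h combined with doxorubicin; 0% = doxorubicin alone and 100% = vehicle without doxorubicin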). The conditions noted are these: H69AR viability with doxorubicin, CellTiter-Glo luminescence; at 10 µM; stronger effect = higher value.
A short description of experiment [9]: viability of HCT116 without oncogenic beta-catenin – human colon tumor cells, pilot screen (AID 823;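 active = cell viability at or below a set limit in both duplicate runs, the limit being the all-compound median minus 4 SD, cut at about 23% in these data, passing the limit was not always enough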;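 note: 0% = wells killed by 20 µM Hyamine and 100% = untreated DMSO cell wells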). The conditions noted are these: HCT116 beta-catenin knockout viability, CellTiter-Glo, 60 h; at 10 µM; stronger effect = lower value.
Experiment [10] is described as follows: viability of PTEN-null HCT116 cells – cell-based, HCT116 clonal line, CellTiter-Glo, pilot screen (AID 824;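 active = viability at or below 27.92% in each of two runs, the all-compound median minus 4 SD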;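 note: 0% = 20 µM Hyamine control and 100% = vehicle cell control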). Conditions: HCT116 PTEN-deleted viability, 60 h, at 10 µM, stronger effect = lower value.
Experiment [11] in a line: RAM pathway blockade in budding yeast – dse1pr::URA3 reporter, 5-FOA selection, pilot screen (AID 869;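 active = inhibition over a set limit, the all-compound mean plus 3 SD, in both replicate runs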;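 note: 0% = DMSO wells with no growth and 100% = 10 µM 1-NA-PP1 with full growth; RAM network block rescues cells from 5-FOA so hits raise OD615 growth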). The conditions noted are these: S. cerevisiae dse1pr::URA3 5-FOA growth, OD615, 2 d; at 10 µM; stronger effect = higher value; strain carries analog-sensitive mutant Cbk1 kinase.
Experiment [12] in a line: RAM signaling pathway blockade in yeast – S. cerevisiae, Pdr1DBD-CYC8 efflux-inhibited sensitized strain, primary screen (AID 1298;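 active = RAM network inhibition above 8.4% in each of two replicates, 3 SD over the compound average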;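 note: 0% = DMSO untreated cells without growth and 100% = 10 µM 1-NA-PP1 full growth; higher means more yeast growth rescued from 5-FOA killing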). Conditions: S. cerevisiae cbk1-as DSE1-URA3 strain, 5-FOA growth OD615, 2 d; at 50 µM; stronger effect = higher value.
Setting [13] is: H69AR cells + 2 uM doxorubicin, measured here: viability with 2 uM doxorubicin, stronger effect = lower value.
The mark [14] stands for this setting: H69AR cells, compound alone cytotoxicity.

Inconclusive results are not listed. The source made the active and inactive calls.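 Rule for the calls, unless noted: active = viability at or below 30% in both replicate assays; inconclusive = viability at or below 30% in just one of the two assays; inactive = the rest.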

The term viability denotes a read-out of living cells in per cent, often relative to untreated cells. The inhibition is the change of the read-out against control, counted positive when it falls. As for `O=C(COC(=O)C1(c2ccccc2F)CCCC1)NC1CCS(=O)(=O)C1` (configuration not stated), the viability in experiment [1] was 118% (inactive); in experiment [2], 97.2% (inactive); in experiment [3] (setting [13]) it was 93.9%; in experiment [3] (setting [14]) it was 97.2%; in experiment [9], 99.4% (inactive); in experiment [10] it was 95.3% (inactive). The differential viability (reversal) in [3] (H69AR cells + 2 uM doxorubicin) was 3.27% (inactive). In addition, the results for the inhibition in experiment [4], in [5] and in [11] were -1.69% (inactive), -2.06% (inactive) and 0.035% (inactive), respectively. For the same compound, the growth inhibition was 5.97% (inactive) in [6] and 2.54% (inactive) in experiment [7]. Besides, in experiment [8], the viability increase was -0.5% (inactive). For the same compound, the RAM network inhibition in experiment [12] is 3.94% (inactive).

Regarding `COc1ccc(-c2nn(-c3ccccc3)cc2/C=N/n2cnnc2)cc1OC`, the viability in [1] is 79.3% (inactive); in experiment [2], 79.8% (inactive); in experiment [3] (setting [13]), 91%; in experiment [3] (setting [14]), 79.8%; in experiment [9] it was 88% (inactive); in [10] it was 84% (inactive). Also, in [3] (H69AR cells + 2 uM doxorubicin), the differential viability (reversal) is -11.2% (inactive). Besides, the inhibition in experiment [4] was -6.84% (inactive); in experiment [5], -0.63% (inactive); in experiment [11], -0.92% (inactive). Moreover, the values for the growth inhibition in experiment [6] and in experiment [7] were 2.04% (inactive) and 17.4% (inactive), respectively. Moreover, in experiment [8], the viability increase is -4.33% (inactive). Further, in experiment [12], the RAM network inhibition is -1.68% (inactive).

Turning to `CCCCNC(=O)Nc1ccnn1C1CCCCC1`, the viability is 96.5% (inactive) in experiment [1]; 100% (inactive) in experiment [2]; 87.2% in [3] (setting [13]); 100% in [3] (setting [14]); 97.9% (inactive) in experiment [9]; 90.7% (inactive) in experiment [10]. Besides, the differential viability (reversal) in experiment [3] (H69AR cells + 2 uM doxorubicin) was 13% (inactive). In addition, the results for the inhibition in [4], in experiment [5] and in [11] were -3.64% (inactive), 7.14% (inactive) and -0.255% (inactive), respectively. In addition, the growth inhibition in [6] is -5.58% (inactive); in experiment [7], -15% (inactive). In experiment [8], the viability increase is -1.77% (inactive). Further, in [12], the RAM network inhibition is -2.79% (inactive).

With `Cc1ccc(-c2cc(C(F)F)nc(N3CCC(C)CC3)n2)cc1`, the viability in [1] is 85.7% (inactive); in experiment [2] it was 91.1% (inactive); in experiment [3] (setting [13]), 89.7%; in experiment [3] (setting [14]), 91.1%; in experiment [9], 100% (inactive); in [10] it was 101% (inactive). In addition, the differential viability (reversal) in [3] (H69AR cells + 2 uM doxorubicin) was 1.39% (inactive). Moreover, the inhibition is -4.47% (inactive) in experiment [4], 1.75% (inactive) in [5] and 2.67% (inactive) in experiment [11]. The values for the growth inhibition in experiment [6] and in experiment [7] were 3.35% (inactive) and 6.11% (inactive), respectively. Also, in experiment [8], the viability increase is 1.95% (inactive). Further, the RAM network inhibition in experiment [12] was 6.64% (inactive).

For the compound `CC(C)=CC(=O)OCC(=O)NC(=O)NC(C)(C)C`, the viability was 103% (inactive) in experiment [1]; 97% (inactive) in [2]; 101% in experiment [3] (setting [13]); 97% in experiment [3] (setting [14]); 104% (inactive) in experiment [9]. Besides, the differential viability (reversal) in experiment [3] (H69AR cells + 2 uM doxorubicin) was -3.87% (inactive). For the same compound, the inhibition in [4] was 0.52% (inactive); in [5], -3.97% (inactive); in [11], 2.76% (inactive). In addition, the growth inhibition was 1.02% (inactive) in experiment [6] and 3.65% (inactive) in experiment [7]. Also, the viability increase in experiment [8] is -3.01% (inactive). For the same compound, the RAM network inhibition in [12] was 2.91% (inactive).

With `O=C(NCCc1cccc(Cl)c1)c1cccnc1`, the viability in experiment [1] is 87.9% (inactive); in experiment [2] it was 103% (inactive); in experiment [3] (setting [13]), 76.8%; in experiment [3] (setting [14]), 103%; in [9], 98.9% (inactive); in [10], 98.3% (inactive). Also, in experiment [3] (H69AR cells + 2 uM doxorubicin), the differential viability (reversal) is 26.5% (inactive). Besides, the inhibition in experiment [4] was -2.21% (inactive); in experiment [5], 5.4% (inactive); in [11] it was 0.32% (inactive). The growth inhibition in [6] was -1.24% (inactive); in [7] it was 10.7% (inactive). For the same compound, the viability increase in [8] is -0.51% (inactive). In addition, the RAM network inhibition in experiment [12] is 1.21% (inactive).

Consider `COc1ccc(-c2nc(N3CCCC3)[nH]c(=O)c2C#N)cc1`, for which the viability was 97% (inactive) in [1]; 87.9% (inactive) in [2]; 85.8% in experiment [3] (setting [13]); 87.9% in [3] (setting [14]); 104% (inactive) in [9]; 90.7% (inactive) in experiment [10]. Further, the differential viability (reversal) in [3] (H69AR cells + 2 uM doxorubicin) is 2.17% (inactive). The figures for the inhibition in [4], in experiment [5] and in [11] were -1.45% (inactive), 0.79% (inactive) and 1.63% (inactive), respectively. Also, the growth inhibition in experiment [6] is 0.51% (inactive); in experiment [7], 0.48% (inactive). In addition, the viability increase in experiment [8] was -0.94% (inactive). The RAM network inhibition in [12] is 3.39% (inactive).

With `CCn1cc(C(=O)NCC2COc3ccccc3O2)c2cc(OC)c(OC)cc2c1=O` (configuration not stated), the viability is 77.5% (inactive) in [1]; 79.3% (inactive) in experiment [2]; 79% in [3] (setting [13]); 79.3% in experiment [3] (setting [14]); 97.9% (inactive) in experiment [9]; 86.7% (inactive) in experiment [10]. The differential viability (reversal) in experiment [3] (H69AR cells + 2 uM doxorubicin) is 0.385% (inactive). Moreover, the inhibition in [4] was -6.05% (inactive); in experiment [5] it was 0.16% (inactive); in experiment [11] it was 0.96% (inactive). The growth inhibition in [6] is -11.4% (inactive); in experiment [7], -33.2% (inactive). In addition, the viability increase in experiment [8] is -4.69% (inactive). The RAM network inhibition in [12] is 3.33% (inactive).

As for `COCCn1c(=O)[nH]c2cc(C(=O)N3CCN(c4ccccc4OC)CC3)ccc2c1=O`, the viability is 110% (inactive) in [1]; 85.8% (inactive) in experiment [2]; 91.4% in experiment [3] (setting [13]); 85.8% in experiment [3] (setting [14]); 104% (inactive) in experiment [9]; 99% (inactive) in [10]. Further, the differential viability (reversal) in experiment [3] (H69AR cells + 2 uM doxorubicin) was -5.65% (inactive). The inhibition in experiment [4] was -4.87% (inactive); in experiment [5], 0.32% (inactive); in [11], 1.2% (inactive). For the same compound, the growth inhibition in [6] is -3.6% (inactive); in [7], -7.11% (inactive). In addition, the viability increase in experiment [8] is -0.61% (inactive). Moreover, the RAM network inhibition in experiment [12] was 6.96% (inactive).

As to `O=c1cc(-c2ccco2)oc2ccc(Cl)cc12`, the viability in experiment [1] is 111% (inactive); in experiment [2], 98.4% (inactive); in experiment [3] (setting [13]), 85.9%; in [3] (setting [14]), 98.4%; in [9], 96.9% (inactive); in experiment [10] it was 98.2% (inactive). The differential viability (reversal) in experiment [3] (H69AR cells + 2 uM doxorubicin) is 12.5% (inactive). Moreover, the inhibition in experiment [4] is -2.6% (inactive); in [5], 4.76% (inactive); in experiment [11] it was 0.61% (inactive). Moreover, the growth inhibition in [6] is -19.4% (inactive); in [7], -2.54% (inactive). Also, in experiment [8], the viability increase is -2.08% (inactive). The RAM network inhibition in [12] is 6.02% (inactive).

Regarding `O=C(NCc1cccs1)C(Cc1ccccc1)NS(=O)(=O)c1cccs1` (configuration not stated), the viability in experiment [1] is 95.7% (inactive); in experiment [2], 91.7% (inactive); in experiment [3] (setting [13]), 87.2%; in [3] (setting [14]) it was 91.7%; in experiment [9] it was 94.3% (inactive). Moreover, in experiment [3] (H69AR cells + 2 uM doxorubicin), the differential viability (reversal) was 4.5% (inactive). Further, the inhibition in experiment [4] was -3.16% (inactive); in experiment [5], 5.08% (inactive); in experiment [11] it was 1.43% (inactive). Moreover, the growth inhibition was -17.7% (inactive) in experiment [6] and -8.73% (inactive) in experiment [7]. Moreover, in experiment [8], the viability increase is -1.46% (inactive). In experiment [12], the RAM network inhibition was 4.56% (inactive).

The values above are taken from PubChem BioAssay.
